The whole screen tested about 1,300 compounds, of which about 140 (11%) were called active. How the calls were made is not given here. Only a sample is shown. Potency and affinity values are given separately.
target: Prostaglandin E2 receptor EP2 subtype (Homo sapiens) (UniProt P43116); experiment: compounds shifting PGE2 potency at EP2 – cell-based, human EP2, PGE2 EC50 shift, dose response (AID 1421); conditions: EP2-expressing cells, PGE2 EC50 shift by compound; at 20 µM
Sequence (P43116 whole entry, looked up): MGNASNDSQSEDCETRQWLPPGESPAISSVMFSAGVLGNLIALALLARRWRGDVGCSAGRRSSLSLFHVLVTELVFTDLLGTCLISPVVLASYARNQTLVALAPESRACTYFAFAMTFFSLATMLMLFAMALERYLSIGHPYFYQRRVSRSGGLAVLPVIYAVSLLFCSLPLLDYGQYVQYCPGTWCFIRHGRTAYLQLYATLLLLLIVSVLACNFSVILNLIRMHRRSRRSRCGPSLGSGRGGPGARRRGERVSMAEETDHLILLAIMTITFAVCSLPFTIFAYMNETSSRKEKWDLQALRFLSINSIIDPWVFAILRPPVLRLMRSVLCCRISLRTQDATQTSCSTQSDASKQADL

PGE2 EC50 with compound, inactive:
Cc1ccc2c3c(cccc13)-c1ccccc1C2=O 0.36 nM
Cn1c(=O)c(NCCc2ccccc2)c2c3c(cccc31)C(=O)c1ccccc1-2 0.58 nM
NC(=O)CSc1nnc(-c2cccc(S(=O)(=O)N3CCOCC3)c2)n1C1CCCCCC1 0.63 nM
CCCSc1nc(N2CCCC2)c2c(c1C#N)CC(C)(C)OC2 0.26 nM
Cc1noc(C)c1CSc1nc2sc3c(c2c(=O)n1C)CCCC3 0.89 nM
Cc1cc2ccc(C)c(C)c2nc1SCC#N 0.35 nM
C=CCn1c(CCc2cc(C(C)(C)C)c(O)c(C(C)(C)C)c2)n[nH]c1=S 0.58 nM
OCCCNc1nc(-c2ccc(Cl)cc2)nnc1-c1ccc(Br)cc1 1.44 nM
CC(OC(=O)c1oc2ccccc2c1COc1ccccc1)C(=O)NC(N)=O (stereo not given) 0.23 nM
CCOc1ccccc1NC(=O)c1ccccc1-c1nc(-c2ccccc2)no1 0.4 nM
Cc1onc(-c2ccccc2Cl)c1-c1nc(-c2ccncc2)no1 0.49 nM
Cc1nn2c(N3CCN(C(=O)c4ccco4)CC3)cc(C(C)(C)C)nc2c1-c1ccccc1 1.08 nM
Cc1ccc(NCc2n[nH]c(=S)n2Cc2ccccc2)cc1Cl 0.64 nM
O=C(O)/C=C/c1ccccc1Oc1ccc(Cl)cc1Cl 1.45 nM
COc1ccc(OC)c(/C=C/C(=O)N2CCCc3ccccc32)c1 0.28 nM
COc1cc2c(cc1OC)-c1cc(Nc3ccc4c(c3)OCCO4)nc(=O)n1CC2 0.72 nM
C=C(C)Cn1c(C)cc(C)c(S(=O)(=O)c2ccc(C)cc2)c1=O 0.32 nM
COC(=O)c1c(NC(=O)CSc2nnc(-c3ccco3)n2Cc2ccccc2)sc(C)c1C 0.82 nM
CCc1cc2cc3c(cc2nc1SCC(=O)OC(C)C)OCO3 0.14 nM
O=c1[nH]c2ccc(Br)cc2c(-c2ccccc2)c1N1CCOCC1 0.39 nM
CCOC(=O)C1CCN(c2c(C(=O)c3ccccc3)cnc3ccc(CC)cc23)CC1 0.81 nM
O=c1[nH]c2ccc(Cl)cc2c(-c2ccccc2)c1N1CCN(c2ccccn2)CC1 0.62 nM
CCOC(=O)C1CCN(c2c(C(=O)c3ccccc3)cnc3ccc(Cl)cc23)CC1 0.39 nM
O=C(Nc1cccc2cccnc12)c1ccc(Br)o1 0.36 nM
CCOP(=O)(OCC)c1nc(/C=C/c2ccccc2)oc1NCc1ccccc1 0.52 nM
CC1CCCN(C(=O)CSc2cnc3ccccc3n2)C1 (stereo not given) 1.42 nM
CCOC(=O)c1c(N)sc2c1CCC(CC)C2 (stereo not given) 0.46 nM
COCC(=O)Nc1sc2c(c1C(=O)OC)CCC(C)C2 (stereo not given) 0.38 nM
CCn1nnnc1SCC(=O)Nc1cccc(C)n1 1.23 nM
COc1cccc(C2=NN(C(=O)c3cccs3)C(O)(C(F)(F)F)C2)c1 (stereo not given) 0.25 nM
S=C(Nc1ccccc1Cl)N(Cc1ccccc1)Cc1ccccn1 0.41 nM
CN(C)c1nccc(N(Cc2ccccc2)Cc2ccccc2)c1C#N 0.29 nM
Cc1ccc(C(C)C)c(OCCn2c(=O)oc3ccccc32)c1 0.33 nM
CC(C)(C)C1CCc2onc(C(=O)Nc3cccnc3)c2C1 (stereo not given) 0.4 nM
c1ccc(C2Nc3ccccc3Oc3ccccc32)cc1 (stereo not given) 0.21 nM
O=C(NCCC1=CCCCC1)c1cccc2c1C(=O)N(C1CCCCC1)C2 1.89 nM
Cc1ccc(S(=O)(=O)N2c3ccccc3OCC2C(C)(C)C)cc1 (stereo not given) 0.14 nM
Cc1ccc2c(c1)N(S(=O)(=O)c1ccc(F)cc1)C(C(C)(C)C)CO2 (stereo not given) 0.45 nM
CCC(=O)N(CC)c1nc(-c2cc(OC)ccc2OC)cs1 0.24 nM
CCCOP(=O)(OCCC)c1nc(-c2ccccc2)oc1NCc1ccccc1 0.15 nM
CCOc1ccc(OCC)c(NC(=O)CN2CCN(c3cccc(C)c3)CC2)c1 0.86 nM
O=C(O)c1cc(C(=O)O)cc(N2C(=O)c3ccccc3C2=O)c1 0.39 nM
O=C1CCCc2ccccc2N1Cc1c(Cl)cccc1Cl 0.64 nM
O=c1c2ccccc2c(-c2ccccc2)nn1Cc1c(Cl)cccc1Cl 0.41 nM
CN(Cc1cccs1)c1nc(-c2cccnc2)nc2ccccc12 0.64 nM
CCCCn1c(C)cc(C)c(S(=O)(=O)c2ccccc2C)c1=O 0.31 nM
CC(C)CCn1c(Oc2ccc(Cl)cc2)nc2c1c(=O)n(C)c(=O)n2C 0.31 nM
CC(C)CCn1c(O)c(N=NC(=O)c2ccco2)c2ccccc21 0.33 nM
O=c1c2ccccc2c2ccccc2c(=O)n1Cc1ccco1 0.45 nM
CCCN(CCC)C(C)C(=O)NCC1(c2ccccc2)CCCC1 (stereo not given) 0.23 nM
CCSc1nc2ccccc2n1Cc1ccccc1F 0.31 nM
CC1CCN(C(C)C(=O)Nc2ccccc2-c2ccccc2)CC1 (stereo not given) 0.26 nM
Cc1ccc(S(=O)(=O)NCC(=O)OCN2C(=O)c3ccccc3C2=O)cc1 2.7 nM
Cc1ccc(S(=O)(=O)c2ccc(Oc3cccc(C)c3)cc2)cc1 0.66 nM
COc1ccc(OCC(=O)NC(=S)Nc2ccc3c4c(cccc24)CC3)cc1 11.2 nM
COc1ccc(-c2cc(C(F)(F)F)nc(NC3CCCC3)n2)cc1OC 0.54 nM
c1ccc(Nc2nc(N3CCNCC3)nc(N3CCOCC3)n2)cc1 0.98 nM
COc1ccc(-c2cc(C(F)(F)F)n3nc(C(=O)N(C)Cc4ccccc4)cc3n2)cc1OC 0.42 nM
Cc1cnn(-c2nc(-c3ccccc3)cc(-c3ccccc3)n2)c1 0.56 nM
COc1ccc(C2=Nn3c(nnc3-c3ccccc3)SC2)cc1OC 0.88 nM
CN(C)c1nc(N2CCOCC2)nc(N(c2ccccc2)c2ccccc2)n1 0.59 nM
CC(=O)c1sc2nc(-c3ccc(C)cc3)c3c(c2c1N)CCCC3 0.52 nM
O=C(/C(=C/O)N=Nc1ccccc1)c1cccs1 2.24 nM
COCCOC(=O)c1c(C)oc2ccc(OCc3ccccc3)cc12 0.53 nM
c1ccc(Oc2nc3ccccc3n3cccc23)cc1 0.38 nM
Cc1cc(C)c2c(n1)sc1c(=O)n(Cc3ccccc3Cl)nnc12 0.29 nM
O=C1c2ccccc2OC2(C=Cc3ccccc3O2)N1Cc1ccccc1 (stereo not given) 0.27 nM
Clc1ccc(-c2nn3c(-c4ccccc4)nnc3s2)cc1 1.36 nM
CCCCOC(=O)Sc1nc2ccccc2o1 2.08 nM
COc1ccc(-c2cc(C(F)(F)F)nc(NCc3ccco3)n2)cc1OC 0.48 nM
COc1ccc(C(=O)NCCCN2CCOCC2)cc1OC 0.55 nM
CC(=O)Oc1c2c(c3c(c1CC=C(C)C)O[C@]14C(=C[C@@H]5CC1C(C)(C)OC4(C/C=C(\C)C(=O)O)C5=O)C3=O)OC(C)(CCC=C(C)C)C=C2 (stereo not given in full) 7.31 nM
O=c1cc(N2CCCCC2)c(-c2ccccc2)nn1Cc1c(Cl)cccc1Cl 1.07 nM
O=c1cc2c(nn1Cc1c(Cl)cccc1Cl)-c1ccccc1CC2 0.74 nM
Cc1ccc(Oc2nc(-c3ccccc3)ncc2S(C)(=O)=O)cc1 0.58 nM
O=C(O)c1ccc(CNCc2cccc(Cl)c2Cl)cc1 1.05 nM
CCOC(=O)C1=CN(CC2CCCO2)C=C(C(=O)OCC)C1c1ccccc1C(F)(F)F (stereo not given) 0.31 nM
C=CCC1(C)C(=O)N(c2ccccc2)c2ccccc21 (stereo not given) 0.38 nM
Brc1cccc(-c2nnc(SCc3ccon3)n2-c2ccccc2)c1 0.48 nM
COc1ccc(Oc2cc(C(F)(F)F)nc(N(C)C)n2)cc1 0.6 nM
Cc1cc(C)n(-c2nc(C)nc3c2cnn3-c2ccccc2)n1 0.41 nM
COC(=O)c1ccc(-c2ccco2)n1Cc1cccc(C)c1 0.17 nM
Cc1nn(Cc2c(Cl)cccc2Cl)c(C)c1C(=O)NCc1ccc(C)n1C 0.76 nM
O=C(CSc1nc2cc(Cl)ccc2s1)N1CCCc2ccccc21 0.24 nM
C/C(=N\N=C(c1ccccc1)c1ccccc1)c1ccco1 0.47 nM
CCOC(=O)c1ccccc1NC1c2ccccc2C(=O)N1c1cc(C)ccn1 (stereo not given) 0.34 nM
CCOc1ccccc1Cn1c(=O)oc2ccc(C)cc21 0.36 nM
CCOc1ccccc1NC(=O)c1c(Br)cnn1C 0.79 nM
O=C(CSc1ncnc2c1oc1ccccc12)Nc1cccc(F)c1 2.94 nM
COc1cccc(/C=N/c2oc(-c3ccccc3)cc2C#N)c1O 8.67 nM
COc1ccc(Nc2nc(-c3cc4cccc(OC)c4oc3=O)cs2)cc1 0.92 nM
O=C(CSc1nnc(COc2ccccc2)n1-c1ccccc1)c1ccccc1 0.74 nM
Cc1cc(C)cc(OC2CCCCC2NS(=O)(=O)c2ccccc2)c1 (stereo not given) 0.48 nM
C=CCOc1ccccc1CNc1ccccc1C 0.32 nM
COc1ccccc1C(=O)NC(=S)Nc1cc(C(=O)O)ccc1C 0.34 nM
